This note sets out measurements from the supplement of paper PMC10338343.

± gives the standard deviation.

This test has as its system MILI (PIWIL2) piRISC loaded with piRNA #1 (26 nt). As to the kind of experiment: pre-steady-state target cleavage rate (min^-1); guide: piRNA #1 5'p-UGAGGUAGUAGGUUGUAUAGUAUCCA; MIWI and MILI are mouse PIWI proteins and EfPiwi is from a freshwater sponge; tags in brackets are library labels; higher = faster piRNA-guided slicing of the target. Particulars: auxiliary factor: 500 nM mouse GTSF1. In a few lines:
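Cleave-'n-Seq used a transcribed, DNA-blocked target RNA library at 0.1 nM and active affinity-purified piRISC with one synthetic guide at 1 nM, with or without 500 nM GTSF1 partner protein, in HEPES–potassium acetate buffer at 33 °C for 0–8 or 0–960 min. Uncleaved targets were sequenced and normalised to depth and to weakly complementary targets, and three trials were pooled with k3 capped at 0.0001 min^-1. The pre-steady-state cleavage rate was estimated by a burst-and-steady-state fit.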
As for GGAGACCUUACUAAACAACCUACUAGCUCA, the “pre-steady-state target cleavage rate” value was 0.139 ± 0.018. The value for GGAGACCUAUGUAUACAACCUACUACGAGA was 0.013 ± 0.0047. The value for GGAGACCUAACUAUUCAACCUACUACCUCA was 0.138 ± 0.022; that for GGAGACCUAUGAAUACAACCUACGACCUCA was 0.0047 ± 0.0026.

Take GGAGACCUAUGUAUAGAAGCUACUACCUCA: the “pre-steady-state target cleavage rate” value is 0.0984 ± 0.013. The value for GGAGACCUAUCUAAUCAACCUACUACCUCA was 0.0267 ± 0.0037; that for GGAGACCUUAGUAUUCAACCUACUACCUCA was 0.089 ± 0.011; that for GGAGACCUAUGAUAUGUUGCUACUACCUCCA was less than 0.0001.

For GGAGAGGUUAGUAUACAACCUACUACCUCA, the “pre-steady-state target cleavage rate” value turned out to be 0.0314 ± 0.0096. The value for GGAGACCAUACUAUACAUCCUACUACCACA was 0.279 ± 0.028; that for GGAGACCUAUCUAUACAACGUACUAGCUCA was 0.00553 ± 0.0029. The result for GGAGACCUAUGAAUACUAGCUACUACCUCA reads 0.00307 ± 0.002; that for GGAGACCUAACUAUACAACCUACAACCACA, 0.0203 ± 0.012. Regarding GGAGACCUAUUUAUACAACCUACUACCUCA, the “pre-steady-state target cleavage rate” value turned out to be 0.0657 ± 0.02. The result for GGAGACCUAUGAUAACAUCCUACUACCUCA reads 0.00447 ± 0.0023; that for GGAGACCUAUGAUUGCAACCUACUACCUCA, 0.00532 ± 0.003.

Regarding “GGAGACCUAUGAUAUGUACCUACUUGGAGA [g7:g13:cont:t1A]”, the “pre-steady-state target cleavage rate” value is less than 0.0001. The result for GGAGACCUUACUUUACAACCUACUACCUGA reads 0.0835 ± 0.014. The value for GGAGACCUAACUAUACAACCUACGUACCUCA was 0.0356 ± 0.015; that for GGAGACCUUACUAUAGAACCUACUUCCUCA was 0.00446 ± 0.0033. As for GGAGACCUAUGAAAACAACCUACUACCUCA, the “pre-steady-state target cleavage rate” value came to 0.0037 ± 0.0033. The result for GGAGACCUAUGAUAUGUUCGUACUACCUGA reads less than 0.0001.

On to GGAGUGGAUUCUAUAGAACCUACUACCUCA, for which the “pre-steady-state target cleavage rate” value is 0.179 ± 0.012. In the case of GGAGAGGAUACUAUUGAACCUACUACCUCA, the “pre-steady-state target cleavage rate” value came to 0.124 ± 0.011. The result for GGAGACCUAUCUAUACUACCUACUACGUCA reads 0.0241 ± 0.0069; that for GGAGACCUAUCUAUACAACCUACAAGCUCA, 0.0435 ± 0.012; that for GGAGACCUAUCUAUAGUACCUACUACCUCA, 0.092 ± 0.014. The result for GGAGACCUAUGAUAACAACCUACAUACCUCA reads 0.00403 ± 0.002; that for GGAGACCUAUCUAUACAACGUAGUACCUCA, 0.00772 ± 0.0031. As to GGAGACCUAUGAAUACAAGCUACUACGUCA, the “pre-steady-state target cleavage rate” value turned out to be 0.0102 ± 0.003. For the sequence GGAGUCGAUACUAUACAACCUACUACCUGA, the “pre-steady-state target cleavage rate” value was found to be 0.0703 ± 0.011.

With GGAGACCUAUGAUAUGUAACCUACUACCUCA, the “pre-steady-state target cleavage rate” value came to 0.017 ± 0.0038. The result for GGAGACCUUACUAUACAACCUACCACCUCA reads 0.118 ± 0.015; that for GGAGACCUAACUAAACAUCCUACUACCUCA, 0.216 ± 0.036; that for GGAGACCUUACUAUAGUACCUACUACCUCA, 0.119 ± 0.0098. The value for GGAGACCUAAGUAUACAACCUUCUACCUCA was 0.00652 ± 0.0032. The value for GGAGACCUAUGAAUACAACCUACUACUUCA was 0.00709 ± 0.0022. Consider GGAGACCUAUCUAUACAACCUAGCUACCUCA, for which the “pre-steady-state target cleavage rate” value stood at 0.0218 ± 0.0062.

For the sequence GGAGACCUAUGAUAUGUUGCUUCUACCUGA, the “pre-steady-state target cleavage rate” value is less than 0.0001. GGAGACCUAACUUUACAUCCUACUACCUCA: the “pre-steady-state target cleavage rate” value was 0.143 ± 0.025.
